Data as given in PubChem BioAssay AID1159580 (chemical genetic matrix, 2015).
Screen size: about 5,500 compounds; about 2,000 (36%) were called active. Another 18% or so got no clear call; they are omitted. Cut-off read from the data, not from the text of the source: active = normalized growth mostly below about 0.91 (no sharp cut-off); inconclusive = no clear call, values can overlap the other calls; inactive = mostly above about 0.92. The list shows a part of the results.

Test: chemical genetic growth profiling, strain panel (AID 1159580);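 note: tested at 20 µM; growth read once vehicle control cultures reached saturation at 30 °C; 1 = growth at the plate median or of vehicle wells; lower values mean less growth of the strain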
Conditions: growth OD

Measured: normalized growth

Nc1ccn(C2O[C@H](CO)[C@@H](O)[C@@H]2O)c(=O)n1 (stereo partly drawn)
inactive: S. cerevisiae deletion strains, locus YKL009W, strain mrt4, active compounds read low 0.992 | S. cerevisiae deletion strains, locus YKL068W, active compounds read low 0.994 | S. cerevisiae deletion strains, locus YKL085W, strain MDH1 (second series), active compounds read low 1 | S. cerevisiae deletion strains, locus YKL085W, strain MDH1, active compounds read low 1 | S. cerevisiae deletion strains, locus YKL160W, strain elf1, active compounds read low 1.05 | S. cerevisiae deletion strains, locus YKL190W, strain CNB1, active compounds read low 1.01 | S. cerevisiae deletion strains, locus YKR001C, strain vps1, active compounds read low 1.01 | S. cerevisiae deletion strains, locus YKR026C, strain gcn3, active compounds read low 0.999 | S. cerevisiae deletion strains, locus YKR091W, strain srl3, active compounds read low 0.997 | S. cerevisiae deletion strains, locus YLL001W, strain dnm1, active compounds read low 1.07 | S. cerevisiae deletion strains, locus YLL026W, active compounds read low 0.994 | S. cerevisiae deletion strains, locus YLL041C, strain sdh2, active compounds read low 0.981 | S. cerevisiae deletion strains, locus YLR027C, strain aat2, active compounds read low 0.993 | S. cerevisiae deletion strains, locus YLR039C, strain RIC1, active compounds read low 1.03 | S. cerevisiae deletion strains, locus YLR058C, strain SHM2, active compounds read low 1.01 | S. cerevisiae deletion strains, locus YLR102C, strain apc9, active compounds read low 0.977 | S. cerevisiae deletion strains, locus YLR113W, strain HOG1, active compounds read low 1.04 | S. cerevisiae deletion strains, locus YLR221C, strain rsa3, active compounds read low 1.06 | S. cerevisiae deletion strains, locus YLR258W, strain gsy2, active compounds read low 1.02 | S. cerevisiae deletion strains, locus YLR262C, strain YPT6 (second series), active compounds read low 1 | S. cerevisiae deletion strains, locus YLR262C, strain YPT6, active compounds read low 1.01 | S. cerevisiae deletion strains, locus YLR268W, strain sec22, active compounds read low 0.992 | S. cerevisiae deletion strains, locus YLR320W, strain mms22, active compounds read low 1.06 | S. cerevisiae deletion strains, locus YLR330W, strain CHS5, active compounds read low 1.01 | S. cerevisiae deletion strains, locus YLR342W, strain FKS1 (second series), active compounds read low 1.02 | S. cerevisiae deletion strains, locus YLR342W, strain FKS1, active compounds read low 0.994 | S. cerevisiae deletion strains, locus YLR357W, strain rsc2, active compounds read low 0.988 | S. cerevisiae deletion strains, locus YLR370C, strain arc18, active compounds read low 1.01 | S. cerevisiae deletion strains, locus YLR371W, strain rom2, active compounds read low 0.995 | S. cerevisiae deletion strains, locus YLR384C, strain iki3, active compounds read low 1 | S. cerevisiae deletion strains, locus YLR418C, strain cdc73, active compounds read low 0.966 | S. cerevisiae deletion strains, locus YML016C, strain PPZ1, active compounds read low 1.01 | S. cerevisiae deletion strains, locus YML032C, strain rad52, active compounds read low 1.01 | S. cerevisiae deletion strains, locus YML120C, strain ndi1, active compounds read low 1.02 | S. cerevisiae deletion strains, locus YML124C, strain tub3, active compounds read low 0.988 | S. cerevisiae deletion strains, locus YMR058W, strain fet3, active compounds read low 0.997 | S. cerevisiae deletion strains, locus YMR078C, strain ctf18, active compounds read low 0.992 | S. cerevisiae deletion strains, locus YMR125W, strain sto1, active compounds read low 0.996 | S. cerevisiae deletion strains, locus YMR129W, active compounds read low 0.979 | S. cerevisiae deletion strains, locus YMR205C, strain PFK2, active compounds read low 1.04 | S. cerevisiae deletion strains, locus YMR223W, strain ubp8, active compounds read low 0.995 | S. cerevisiae deletion strains, locus YMR231W, strain pep5, active compounds read low 0.989 | S. cerevisiae deletion strains, locus YMR263W, strain SAP30, active compounds read low 1 | S. cerevisiae deletion strains, locus YMR307W, strain GAS1, active compounds read low 1.04 | S. cerevisiae deletion strains, locus YNL067W, strain RPL9B, active compounds read low 1 | S. cerevisiae deletion strains, locus YNL071W, strain lat1, active compounds read low 0.977 | S. cerevisiae deletion strains, locus YNL128W, strain TEP1, active compounds read low 1.02 | S. cerevisiae deletion strains, locus YNL183C, strain NPR1, active compounds read low 0.964 | S. cerevisiae deletion strains, locus YNL209W, strain ssb2, active compounds read low 0.994 | S. cerevisiae deletion strains, locus YNL233W, strain BNI4, active compounds read low 0.991 | S. cerevisiae deletion strains, locus YNL248C, strain rpa49, active compounds read low 0.993 | S. cerevisiae deletion strains, locus YNL250W, strain rad50, active compounds read low 0.994 | S. cerevisiae deletion strains, locus YNL271C, strain bni1, active compounds read low 0.996 | S. cerevisiae deletion strains, locus YNL298W, strain CLA4, active compounds read low 0.998 | S. cerevisiae deletion strains, locus YNL307C, strain MCK1, active compounds read low 0.997 | S. cerevisiae deletion strains, locus YNL322C, strain KRE1 (second series), active compounds read low 1.01 | S. cerevisiae deletion strains, locus YNR049C, strain mso1, active compounds read low 0.989 | S. cerevisiae deletion strains, locus YNR052C, strain pop2, active compounds read low 0.996 | S. cerevisiae deletion strains, locus YOL006C, strain TOP1, active compounds read low 1.05 | S. cerevisiae deletion strains, locus YOL012C, strain htz1 1.42 | S. cerevisiae deletion strains, locus YOL147C, strain pex11, active compounds read low 0.992 | S. cerevisiae deletion strains, locus YOR001W, strain rrp6, active compounds read low 0.933 | S. cerevisiae deletion strains, locus YOR061W, strain CKA2, active compounds read low 1.01 | S. cerevisiae deletion strains, locus YOR069W, strain VPS5, active compounds read low 1.01 | S. cerevisiae deletion strains, locus YOR070C, strain gyp1, active compounds read low 0.993 | S. cerevisiae deletion strains, locus YOR080W, strain dia2, active compounds read low 0.992 | S. cerevisiae deletion strains, locus YOR083W, strain WHI5, active compounds read low 1.06 | S. cerevisiae deletion strains, locus YOR106W, strain vam3, active compounds read low 1.08 | S. cerevisiae deletion strains, locus YOR136W, strain idh2, active compounds read low 1 | S. cerevisiae deletion strains, locus YOR144C, strain elg1, active compounds read low 1 | S. cerevisiae deletion strains, locus YOR184W, strain ser1, active compounds read low 0.997 | S. cerevisiae deletion strains, locus YOR231W, strain MKK1, active compounds read low 1.03 | S. cerevisiae deletion strains, locus YOR265W, strain rbl2, active compounds read low 1 | S. cerevisiae deletion strains, locus YOR270C, strain vph1, active compounds read low 1.05 | S. cerevisiae deletion strains, locus YOR290C, strain snf2, active compounds read low 1.02 | S. cerevisiae deletion strains, locus YOR316C, strain cot1, active compounds read low 0.993 | S. cerevisiae deletion strains, locus YPL051W, strain arl3, active compounds read low 1.04 | S. cerevisiae deletion strains, locus YPL078C, strain atp4, active compounds read low 1.04 | S. cerevisiae deletion strains, locus YPL106C, strain sse1, active compounds read low 1.01 | S. cerevisiae deletion strains, locus YPL240C, strain hsp82, active compounds read low 1.01 | S. cerevisiae deletion strains, locus YPL241C, strain CIN2, active compounds read low 1.01 | S. cerevisiae deletion strains, locus YPL256C, strain CLN2, active compounds read low 1.03 | S. cerevisiae deletion strains, locus YPR119W, strain clb2, active compounds read low 0.986 | S. cerevisiae deletion strains, locus YPR141C, strain kar3, active compounds read low 0.993 | S. cerevisiae deletion strains, locus YPR163C, strain tif3, active compounds read low 1.01 | S. cerevisiae deletion strains, locus YPR167C, strain met16, active compounds read low 0.995 | S. cerevisiae deletion strains, strain wtn01, active compounds read low 0.993 | S. cerevisiae strains, strain wild type, active compounds read low 1.01
